Experimental findings from PMC4336329 (PLoS ONE, 2015) are described below.

The whole screen tested about 310,000 compounds, of which about 14,000 (4.5%) showed an effect of 50% or more. The effect is printed as a negative number. The full list was thinned out, with strong results kept by preference.
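Note: peak tail current of the secondary pulse compared with the same well before compound.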

For the assay, the target named is human ether-à-go-go-related gene (hERG) potassium channel (human, UniProt Q12809). The assay is described as follows: primary screen, population patch clamp on CHO cells stably expressing hERG; higher = less effect of the substance.
Sequence of human ether-à-go-go-related gene (hERG) potassium channel (Q12809 whole entry, looked up): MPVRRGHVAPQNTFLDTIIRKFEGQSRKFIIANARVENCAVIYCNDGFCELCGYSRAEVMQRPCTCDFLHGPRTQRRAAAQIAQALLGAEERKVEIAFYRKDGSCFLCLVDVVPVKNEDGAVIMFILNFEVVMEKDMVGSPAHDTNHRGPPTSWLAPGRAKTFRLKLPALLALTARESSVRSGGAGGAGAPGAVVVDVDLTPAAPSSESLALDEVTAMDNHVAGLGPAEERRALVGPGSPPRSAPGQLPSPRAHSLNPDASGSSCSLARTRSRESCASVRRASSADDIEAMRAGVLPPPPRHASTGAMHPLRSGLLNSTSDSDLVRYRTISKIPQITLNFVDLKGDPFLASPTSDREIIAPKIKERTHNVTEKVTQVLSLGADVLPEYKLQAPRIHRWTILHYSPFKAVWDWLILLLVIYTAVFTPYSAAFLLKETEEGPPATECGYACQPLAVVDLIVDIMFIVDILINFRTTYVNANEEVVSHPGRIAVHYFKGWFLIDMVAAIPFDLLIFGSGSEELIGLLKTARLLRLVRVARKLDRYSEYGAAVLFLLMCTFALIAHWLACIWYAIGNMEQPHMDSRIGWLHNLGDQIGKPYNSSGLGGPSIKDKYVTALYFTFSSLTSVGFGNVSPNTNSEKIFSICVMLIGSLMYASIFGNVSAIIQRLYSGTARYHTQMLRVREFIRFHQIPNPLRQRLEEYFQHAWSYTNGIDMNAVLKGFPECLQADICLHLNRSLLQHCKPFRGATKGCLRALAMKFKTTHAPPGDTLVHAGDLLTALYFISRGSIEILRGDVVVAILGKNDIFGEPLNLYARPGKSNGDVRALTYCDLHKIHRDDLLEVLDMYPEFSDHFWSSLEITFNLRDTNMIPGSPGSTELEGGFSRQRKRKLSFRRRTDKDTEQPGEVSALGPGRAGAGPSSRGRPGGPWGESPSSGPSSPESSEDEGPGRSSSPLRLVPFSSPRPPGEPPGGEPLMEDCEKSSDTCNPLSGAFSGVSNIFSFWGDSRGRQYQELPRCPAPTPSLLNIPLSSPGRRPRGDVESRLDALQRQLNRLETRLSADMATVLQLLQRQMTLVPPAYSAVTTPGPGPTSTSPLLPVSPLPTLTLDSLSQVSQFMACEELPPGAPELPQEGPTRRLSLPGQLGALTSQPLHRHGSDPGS
Consider `CN1/C(=C/C(=O)c2nc(S(C)(=O)=O)ncc2Cl)C(C)(C)c2ccccc21`, for which the “hERG current change (%, negative = inhibition) at 10uM” value was -29.9%.
Then `Cc1ccccc1NC(=O)CN1C(=O)N/C(=C\c2ccc(N3CCOCC3)c(F)c2)C1=O`, with 10.8%; and `COCCNC(=O)c1cccc(OC2CCN(Cc3cccc(SC)c3)CC2)c1`, with -35.2%; and `Cn1cc(CN2CCC(n3nccc3NC(=O)CCc3ccccc3)CC2)cn1`, with 16%.
Consider `CCOc1ccc(NC(=O)CCSc2ccc(C)cc2)cc1`, for which the “hERG current change (%, negative = inhibition) at 10uM” value is on record as 8.63%.
Consider `CCN(CC)S(=O)(=O)c1cc(C(=O)Nc2ccncc2)ccc1Cl`, for which the “hERG current change (%, negative = inhibition) at 10uM” value is recorded as -66.3%.
For the molecule `CN(C)C(=C(C#N)C#N)N1CCN(c2ccc(Cl)cc2)CC1`, the “hERG current change (%, negative = inhibition) at 10uM” value was -48.3%.
In the case of `O=C(NCc1ccccc1)N1CCC(Cc2ccccc2)CC1`, the “hERG current change (%, negative = inhibition) at 10uM” value was 10.5%.
As to `c1ccc(Cn2c(CNc3nc4ccccc4n3CCN3CCOCC3)nc3ccccc32)cc1`, the “hERG current change (%, negative = inhibition) at 10uM” value is reported as -84.3%.
As for `CCC(CO)NCc1ccc2c(c1)n(C)c(=O)n2C.Cl` (centres unmarked), the “hERG current change (%, negative = inhibition) at 10uM” value was found to be 17.4%.
For `Cc1ccc(/C=N/NS(=O)(=O)c2ccc([N+](=O)[O-])cc2)o1` the value was 26.4%.
Turning to `O=C(O)c1ccc(C(=O)O)c(C(=O)c2ccccc2)c1`, the “hERG current change (%, negative = inhibition) at 10uM” value was 1.72%.
Consider `CCn1c(SCC(=O)N=Nc2c(O)[nH]c3ccccc23)nnc1-c1ccc(C(C)(C)C)cc1`, for which the “hERG current change (%, negative = inhibition) at 10uM” value was -5.11%.
With `COc1ccc(CC(=O)Nc2nc3ccc(F)cc3s2)cc1S(=O)(=O)N1CCOCC1`, the “hERG current change (%, negative = inhibition) at 10uM” value is reported as -19.4%.
As to `COCCn1c(C)cc(C(=O)Cn2nc(C(=O)O)c3ccccc3c2=O)c1C`, the “hERG current change (%, negative = inhibition) at 10uM” value is -3.4%.
Turning to `CC(C)Oc1cccc(C(=O)C2CCCN(C3CCOCC3)C2)c1` (centres unmarked), the “hERG current change (%, negative = inhibition) at 10uM” value is reported as -10.5%.
With `Cc1ccccc1-n1c(C)nc2sccc2c1=O`, the “hERG current change (%, negative = inhibition) at 10uM” value is -2.18%.
Take `CCN(C(=O)COC(=O)C1CCN(S(=O)(=O)c2ccc(C)c(C)c2)CC1)C1CCS(=O)(=O)C1` (centres unmarked): the “hERG current change (%, negative = inhibition) at 10uM” value is recorded as -7.82%.
Consider `c1cc2c(cc1-c1[nH]ncc1CN1C[C@H]3CC[C@H]1C3)OCO2`, for which the “hERG current change (%, negative = inhibition) at 10uM” value was -3.58%.
Take `CCOC(=O)C1=CC[C@H]2c3c(c4ccccc4n3C)C[C@H]1N2C`: the “hERG current change (%, negative = inhibition) at 10uM” value was 3.88%.
For `O=C(NNC(=O)c1cc(-c2ccco2)nc2ccccc12)c1ccccc1`, the “hERG current change (%, negative = inhibition) at 10uM” value is given as -3.05%.
`CC(=O)NS(=O)(=O)c1ccc(NC(=O)c2ccc(NC(=O)c3cccs3)cc2)cc1`: the “hERG current change (%, negative = inhibition) at 10uM” value is listed as 2.48%.
For `O=c1cc(NC2CCCCCC2)[nH]c(=O)[nH]1` the value was 4.69%.
In the case of `Cc1c(CN(C)C)c2c(n1C)C(=O)c1ccc(Br)cc1-2.Cl`, the “hERG current change (%, negative = inhibition) at 10uM” value amounted to -37.3%.
Regarding `CC(C)OCC(O)CN1CCN(CCN2C(=O)c3cccc4cccc(c34)C2=O)CC1.Cl` (centres unmarked), the “hERG current change (%, negative = inhibition) at 10uM” value is reported as -51.7%.
Then `CC(CN1CCN(Cc2ccccc2)CC1)c1ccccc1.O=C(O)C(=O)O` (centres unmarked), with -14%; and `Cc1nc(Nc2cccc(O)c2)c2c3c(sc2n1)CCC3`, with -1.85%.
Consider `Cc1ccc(S(=O)(=O)N/N=C\c2ccc(Cl)c([N+](=O)[O-])c2)cc1`, for which the “hERG current change (%, negative = inhibition) at 10uM” value is given as 18.4%.
`CCOc1cc2oc(=O)c3c(c2cc1Cl)CCC3`: the “hERG current change (%, negative = inhibition) at 10uM” value is reported as 7.75%.
As for `CN1CCN(C(=O)C2=C[C@@H](c3coc4ccccc4c3=O)C[C@@H](OCc3ccc(CO)cc3)O2)CC1`, the “hERG current change (%, negative = inhibition) at 10uM” value is recorded as -22.5%.
For the molecule `CCOc1ccccc1NC(=O)C1CCCN1C(=O)c1cccs1` (centres unmarked), the “hERG current change (%, negative = inhibition) at 10uM” value is given as 7.83%.
As to `Cc1cccc(N(CC(=O)NC2CCCC2)C(=O)c2csnn2)c1C`, the “hERG current change (%, negative = inhibition) at 10uM” value was 19.5%.
`CCCCN(CCCC)C(=O)CCS(=O)(=O)c1ccc2c(c1)n(C)c(=O)c(=O)n2C`: the “hERG current change (%, negative = inhibition) at 10uM” value is reported as -69.2%.
As to `Cc1nc(NS(=O)(=O)c2ccc(Cl)s2)c2c3c(sc2n1)CCCC3`, the “hERG current change (%, negative = inhibition) at 10uM” value is reported as -28.7%.
For `Cc1cc(SCC(=O)N2CCN(C(=O)c3ccco3)CC2)c(C)cc1Br` the value was -62.3%.
For `CCCN(CC1CCCO1)C(=O)c1cc(COc2ccc(F)cc2F)on1` (centres unmarked) the value was -15%; for `CCOc1ccc(OCCOC(=O)C2CCN(S(=O)(=O)c3ccc(C)c(C)c3)CC2)cc1`, -22.4%; for `CCOC(=O)c1sc(N)c(C#N)c1CSc1nnc(C2CCCCC2)n1N`, -1.65%.
As for `Cc1nc(Nc2nc3ccccc3o2)nc(C)c1C`, the “hERG current change (%, negative = inhibition) at 10uM” value is 10.3%.
Consider `Cc1ccc(S(=O)(=O)N(C)C)cc1NC(=O)COC(=O)Cc1ccc(Br)cc1`, for which the “hERG current change (%, negative = inhibition) at 10uM” value is recorded as -56.7%.
`CC(C)C[C@@H]1NC(=O)[C@H](CO)NC(=O)c2cc([N+](=O)[O-])cc(I)c2OCC[C@@H](C(N)=O)NC1=O`: the “hERG current change (%, negative = inhibition) at 10uM” value is on record as 2.3%.
For `CC(=C1C(=O)c2ccccc2C1=O)N1CCN(c2ccc(F)cc2)CC1`, the “hERG current change (%, negative = inhibition) at 10uM” value is recorded as -69.8%.
For `CCn1nnc(NC(=O)c2ccc(Br)o2)n1` the value was 13.7%.
For `Cc1ccc(S(=O)(=O)N2CCN(CC(=O)N/N=C/c3ccc(Br)s3)CC2)cc1`, the “hERG current change (%, negative = inhibition) at 10uM” value worked out at -49%.
Take `CC1=C(C)CC(C(=O)N2CCN(C/C=C/c3ccccc3)CC2)C(C(=O)O)C1` (centres unmarked): the “hERG current change (%, negative = inhibition) at 10uM” value worked out at 8.99%.
Then `C/C(=N\Nc1cccc(C(=O)O)c1)c1cc2ccccc2o1`, with 9.54%; and `CC1(C)Cc2ccccc2-c2nnc(SCc3ccc(C#N)cc3)n21`, with -58.9%.
